Assay results from PubChem BioAssay (NCI).
“And” between values parts separate entries of the source, which are not always exact repeats. Identical values can stand only once. Compounds without any hit were thinned out: in the full panel of roughly 83,000, 20% have a hit.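 Negative percent growth values reflect cell death: -40 means 40% of the cells present at the start died, and -100 means all died.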 The source made the active and inactive calls. The calls were made as follows: active = growth percent below 10; inactive = the rest. Starred links: 1 amine or outer side, 2 acyl side, 3 side chain; linkers in the order of their positions; H or OH if unused. Positions of bridges follow the written chain, without caps; N, C: chain ends. Non-standard residues stand in square brackets, D forms with d. Residues, ends and D or L forms follow the SMILES beside them. Chains are numbered I, II in the order given. Actinocin(9to1) = Cc1c2oc3c(C)ccc(C(=O)[*:1])c3nc-2c(C(=O)[*:2])c(N)c1=O; aThr = C[C@H](O)[C@H](N)C(=O)O; NMeV = CN[C@H](C(=O)O)C(C)C; Sar = CNCC(=O)O

How the values were obtained:
Test in all cases: NCI-60 one-dose screen, 48 h (100 = growth as untreated, 0 = no growth, -100 = all killed)
SN12C renal = tested on: SN12C renal
UO-31 renal = tested on: UO-31 renal
TK-10 renal = tested on: TK-10 renal
ACHN renal = tested on: ACHN renal
CAKI-1 renal = tested on: CAKI-1 renal
A498 renal = tested on: A498 renal
CCRF-CEM leukemia = tested on: CCRF-CEM leukemia
MOLT-4 leukemia = tested on: MOLT-4 leukemia
SR leukemia = tested on: SR leukemia
RPMI-8226 leukemia = tested on: RPMI-8226 leukemia
OVCAR-8 ovarian = conditions: 10 µM
OVCAR-5 ovarian = tested on: OVCAR-5 ovarian
OVCAR-4 ovarian = tested on: OVCAR-4 ovarian
IGROV1 ovarian = tested on: IGROV1 ovarian
HS 578T breast = tested on: HS 578T breast
NCI/ADR-RES ovarian = tested on: NCI/ADR-RES ovarian
T-47D breast = tested on: T-47D breast
BT-549 breast = tested on: BT-549 breast
MDA-MB-435 melanoma = tested on: MDA-MB-435 melanoma
SW-620 colon = tested on: SW-620 colon

Measured: growth

CCCCCCCCCCCCCCCCCN
inactive: SN12C renal; 10 µM 96.8% | UO-31 renal; 10 µM 87.6% | TK-10 renal; 10 µM 102% | ACHN renal; 10 µM 97% | CAKI-1 renal; 10 µM 91.1% | A498 renal; 10 µM 104% | CCRF-CEM leukemia; 10 µM 102% | MOLT-4 leukemia; 10 µM 104% | SR leukemia; 10 µM 57.8% | RPMI-8226 leukemia; 10 µM 107% | OVCAR-8 ovarian 104% | OVCAR-5 ovarian; 10 µM 106% | OVCAR-4 ovarian; 10 µM 102% | IGROV1 ovarian; 10 µM 107% | HS 578T breast; 10 µM 103% | NCI/ADR-RES ovarian; 10 µM 115% | T-47D breast; 10 µM 101% | BT-549 breast; 10 µM 106% | MDA-MB-435 melanoma; 10 µM 99.5% | SW-620 colon; 10 µM 97.1%

Nc1ccc2cc(Br)c3ccccc3c2c1
inactive: SN12C renal; 10 µM 63.8% | UO-31 renal; 10 µM 42.9% | TK-10 renal; 10 µM 85.8% | ACHN renal; 10 µM 66% | CAKI-1 renal; 10 µM 20.1% | A498 renal; 10 µM 77.5% | CCRF-CEM leukemia; 10 µM 37.8% | MOLT-4 leukemia; 10 µM 28.2% | SR leukemia; 10 µM 57.5% | RPMI-8226 leukemia; 10 µM 40% | OVCAR-8 ovarian 84.8% | OVCAR-5 ovarian; 10 µM 79.9% | OVCAR-4 ovarian; 10 µM 56.7% | IGROV1 ovarian; 10 µM 82.2% | NCI/ADR-RES ovarian; 10 µM 67.2% | T-47D breast; 10 µM 28.8% | BT-549 breast; 10 µM 68.9% | MDA-MB-435 melanoma; 10 µM 66%

BrC/C=C/C[P+](c1ccccc1)(c1ccccc1)c1ccccc1
inactive: SN12C renal; 10 µM 64.4% | UO-31 renal; 10 µM 66.2% | TK-10 renal; 10 µM 48.7% | ACHN renal; 10 µM 43.4% | CAKI-1 renal; 10 µM 103% | A498 renal; 10 µM 72.9% | CCRF-CEM leukemia; 10 µM 37.9% | MOLT-4 leukemia; 10 µM 79.7% | OVCAR-8 ovarian 28.3% | OVCAR-5 ovarian; 10 µM 85.2% | OVCAR-4 ovarian; 10 µM 98.8% | IGROV1 ovarian; 10 µM 83.8% | HS 578T breast; 10 µM 92.4% | NCI/ADR-RES ovarian; 10 µM 96.7% | T-47D breast; 10 µM 10.7% | BT-549 breast; 10 µM 57.1% | MDA-MB-435 melanoma; 10 µM 28.4% | SW-620 colon; 10 µM 32.3%
active: RPMI-8226 leukemia; 10 µM 4.56%

N#C/C(=C1C=C/C(=N\O)C(Cl)=C\1)c1ccccc1
inactive: SN12C renal; 10 µM 34.8% | UO-31 renal; 10 µM 34% | TK-10 renal; 10 µM 53.1% | ACHN renal; 10 µM 25.7% | A498 renal; 10 µM 86.5% | MOLT-4 leukemia; 10 µM 33.6% | RPMI-8226 leukemia; 10 µM 27.3% | OVCAR-8 ovarian 43.2% | OVCAR-5 ovarian; 10 µM 64% | OVCAR-4 ovarian; 10 µM 57% | IGROV1 ovarian; 10 µM 53% | HS 578T breast; 10 µM 56.2% | NCI/ADR-RES ovarian; 10 µM 34% | T-47D breast; 10 µM 43.3% | BT-549 breast; 10 µM 110% | SW-620 colon; 10 µM 17.8%
active: CAKI-1 renal; 10 µM 5.29% | MDA-MB-435 melanoma; 10 µM -43%

COc1cc(C(C)(C)C)cc(OC)c1C(O)(c1c(OC)cc(C(C)(C)C)cc1OC)c1c(OC)cc(C(C)(C)C)cc1OC
active: SN12C renal; 10 µM -80.2% | UO-31 renal; 10 µM -75.7% | TK-10 renal; 10 µM -90.8% | ACHN renal; 10 µM -93% | CAKI-1 renal; 10 µM -69.1% | A498 renal; 10 µM -79.4% | CCRF-CEM leukemia; 10 µM -68% | MOLT-4 leukemia; 10 µM -81% | SR leukemia; 10 µM -77.5% | RPMI-8226 leukemia; 10 µM -27.1% | OVCAR-8 ovarian -64.3% | OVCAR-5 ovarian; 10 µM -100% | OVCAR-4 ovarian; 10 µM -99.6% | IGROV1 ovarian; 10 µM 2.83% | HS 578T breast; 10 µM -33.3% | NCI/ADR-RES ovarian; 10 µM -56.8% | T-47D breast; 10 µM -30.2% | BT-549 breast; 10 µM -58.9% | MDA-MB-435 melanoma; 10 µM -45.3% | SW-620 colon; 10 µM -79.8%

COc1ccc2c(C)cc(N/N=C/c3sccc3C)nc2c1
active: TK-10 renal; 100 µM -82.7% and -100%

Cc1c2oc3c(C)ccc(C(=O)N[C@@H]4C(=O)N[C@H](C(C)C)C(=O)N5CCC[C@H]5C(=O)N(C)CC(=O)N(C)[C@@H](C(C)C)C(=O)O[C@H]4C)c3nc-2c(C(=O)N[C@@H]2C(=O)N[C@H](C(C)C)C(=O)N3CCC[C@H]3C(=O)N(C)CC(=O)N(C)[C@@H](C(C)C)C(=O)O[C@H]2C)c(N)c1=O (I: [aThr][dV]P[Sar][NMeV] / II: [aThr][dV]P[Sar][NMeV]; ester I:1-I:C, II:1-II:C; linker I:N-II:N via Actinocin(9to1))
active: UO-31 renal; 10 µM -12.6% | TK-10 renal; 10 µM 9.15% | ACHN renal; 10 µM 3.24% | CAKI-1 renal; 10 µM -13.7% | CCRF-CEM leukemia; 10 µM 0.799% | MOLT-4 leukemia; 10 µM -7.29% | SR leukemia; 10 µM 3.04% | RPMI-8226 leukemia; 0.0025 µM 3.42% | RPMI-8226 leukemia; 10 µM -21.3% | OVCAR-5 ovarian; 10 µM -66.1% | OVCAR-4 ovarian; 10 µM -8.21% | IGROV1 ovarian; 10 µM -27.7% | HS 578T breast; 0.0025 µM -10.9% | NCI/ADR-RES ovarian; 10 µM -39.5% | T-47D breast; 10 µM -13.8% | BT-549 breast; 10 µM -45.4% | MDA-MB-435 melanoma; 10 µM -93.8% | SW-620 colon; 10 µM -27.9%
inactive: SN12C renal; 0.0025 µM 46.6% | SN12C renal; 10 µM 14.9% | UO-31 renal; 0.0025 µM 99.4% | TK-10 renal; 0.0025 µM 87.7% | ACHN renal; 0.0025 µM 62% | CAKI-1 renal; 0.0025 µM 92.2% | A498 renal; 0.0025 µM 32.4% | CCRF-CEM leukemia; 0.0025 µM 42.3% | MOLT-4 leukemia; 0.0025 µM 23% | SR leukemia; 0.0025 µM 14.8% | OVCAR-5 ovarian; 0.0025 µM 50.9% | OVCAR-4 ovarian; 0.0025 µM 50.3% | IGROV1 ovarian; 0.0025 µM 35.5% | NCI/ADR-RES ovarian; 0.0025 µM 96.7% | T-47D breast; 0.0025 µM 53.6% | BT-549 breast; 0.0025 µM 27.5% | MDA-MB-435 melanoma; 0.0025 µM 41.6% | SW-620 colon; 0.0025 µM 32.8%

CN1CCN(c2ccc3nc(-c4ccc5nc(-c6ccc(O)cc6)[nH]c5c4)[nH]c3c2)CC1
inactive: SN12C renal; 10 µM 88.9% | UO-31 renal; 10 µM 103% | TK-10 renal; 10 µM 111% | ACHN renal; 10 µM 94.4% | CAKI-1 renal; 10 µM 92.6% | CCRF-CEM leukemia; 10 µM 74% | MOLT-4 leukemia; 10 µM 76.4% | SR leukemia; 10 µM 67% | RPMI-8226 leukemia; 10 µM 107% | OVCAR-5 ovarian; 10 µM 61.9% | OVCAR-4 ovarian; 10 µM 89.8% | IGROV1 ovarian; 10 µM 112% | NCI/ADR-RES ovarian; 10 µM 130% | T-47D breast; 10 µM 39.2% | BT-549 breast; 10 µM 97.9% | MDA-MB-435 melanoma; 10 µM 52.5% | SW-620 colon; 10 µM 87.1%

O=C(/C(=C/c1ccccc1)CBr)c1ccccc1
active: CCRF-CEM leukemia; 10 µM -4.28% | MOLT-4 leukemia; 10 µM -3.18% | SR leukemia; 10 µM -0.723%
inactive: SN12C renal; 10 µM 71.4% | UO-31 renal; 10 µM 69.9% | TK-10 renal; 10 µM 116% | ACHN renal; 10 µM 70% | CAKI-1 renal; 10 µM 60.1% | A498 renal; 10 µM 128% | RPMI-8226 leukemia; 10 µM 16.9% | OVCAR-8 ovarian 86.1% | OVCAR-5 ovarian; 10 µM 122% | OVCAR-4 ovarian; 10 µM 80.3% | IGROV1 ovarian; 10 µM 90.9% | HS 578T breast; 10 µM 82.9% | NCI/ADR-RES ovarian; 10 µM 81.4% | T-47D breast; 10 µM 77.5% | BT-549 breast; 10 µM 112% | MDA-MB-435 melanoma; 10 µM 64% | SW-620 colon; 10 µM 17.3%
